Experimental data: PubChem BioAssay (NCI)
This is part of a sample that, as a whole, favours compounds with a hit. Of some 83,000 tested, about 20% had one in any assay.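 Note: values are percent growth. 100 is the growth of untreated cells, values between 100 and 0 indicate rising inhibition; between -100 and 0 indicates cell death.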 The source made the active and inactive calls. The calls were made as follows: active = growth percent below 10; inactive = the rest.

How the values were obtained:
Assay in all cases: NCI-60 one-dose screen, 48 h (100 = growth as untreated, 0 = no growth, -100 = all killed)
MDA-MB-468 breast = conditions: 10 µM unless noted
NCI-H226 lung = conditions: 10 µM
NCI-H322M lung = conditions: 10 µM
HOP-62 NSCLC = conditions: 10 µM
NCI-H460 lung = conditions: 10 µM
A549/ATCC NSCLC = conditions: 10 µM
COLO 205 colon = conditions: 10 µM
DU-145 prostate = conditions: 10 µM
K-562 leukemia = conditions: 10 µM
SF-539 CNS = conditions: 10 µM
M14 melanoma = conditions: 10 µM
HCT-15 colon = conditions: 10 µM
HT29 colon = conditions: 10 µM
SNB-75 CNS = conditions: 10 µM
U251 CNS = conditions: 10 µM
LOX IMVI melanoma = conditions: 10 µM
MOLT-4 leukemia = conditions: 10 µM
SR leukemia = conditions: 10 µM
RPMI-8226 leukemia = conditions: 10 µM
SK-OV-3 ovarian = conditions: 10 µM

Measured: growth

O=C(Nc1cccnc1Nc1ccc(Cl)cc1)c1cn(Cc2ccc(F)cc2)nn1
inactive: MDA-MB-468 breast 99.5%

O=C(Nc1ccc(OCC(=O)c2ccc(Cl)cc2)cc1)Nc1ccc(Cl)c(C(F)(F)F)c1
inactive: NCI-H226 lung 38% | NCI-H322M lung 49.1% | HOP-62 NSCLC 47.6% | NCI-H460 lung 27.6% | A549/ATCC NSCLC 24.3% | DU-145 prostate 66.2% | K-562 leukemia 65.3% | SF-539 CNS 47.3% | M14 melanoma 33.9% | HCT-15 colon 23.6% | HT29 colon 33.6% | SNB-75 CNS 51.5% | U251 CNS 35.6% | MOLT-4 leukemia 45.3% | SR leukemia 39.5% | RPMI-8226 leukemia 12.2% | SK-OV-3 ovarian 33% | MDA-MB-468 breast 26%
active: COLO 205 colon -49.4% | LOX IMVI melanoma -37.8%

Cn1cc(-c2nc(N)nnc2-c2c[nH]c3ccccc23)c2cc(Br)cnc21
inactive: NCI-H322M lung 37.2% | HOP-62 NSCLC 28.5% | A549/ATCC NSCLC 16.4% | DU-145 prostate 20.6% | HCT-15 colon 10.2% | LOX IMVI melanoma 15.6% | MOLT-4 leukemia 13.8% | RPMI-8226 leukemia 13% | SK-OV-3 ovarian 26.5%
active: NCI-H226 lung 0.98% | NCI-H460 lung 4.09% | COLO 205 colon -75.9% | K-562 leukemia 9.47% | SF-539 CNS 8.25% | M14 melanoma 8.68% | HT29 colon -27.2% | SNB-75 CNS 2.04% | U251 CNS 8.89% | SR leukemia 8.01% | MDA-MB-468 breast -9.99%

O=C1C(=O)c2c(ccc3ccccc23)-c2ccccc21
active: MDA-MB-468 breast -79.9%

O=C1NC2C=CC=CC2/C1=C1/SC(=S)N(C2CC(=O)N(c3ccc(Br)cc3)C2=O)C1=O (stereo not given)
inactive: NCI-H226 lung 91.3% | NCI-H322M lung 101% | HOP-62 NSCLC 99.2% | NCI-H460 lung 100% | A549/ATCC NSCLC 99% | COLO 205 colon 104% | DU-145 prostate 97.5% | K-562 leukemia 55.1% | SF-539 CNS 93.6% | M14 melanoma 103% | HCT-15 colon 59.3% | HT29 colon 98.1% | SNB-75 CNS 101% | U251 CNS 91.4% | LOX IMVI melanoma 33.8% | MOLT-4 leukemia 70.5% | SR leukemia 67.9% | RPMI-8226 leukemia 50% | SK-OV-3 ovarian 99.1% | MDA-MB-468 breast 84.2%

COc1cccc(C(=O)CSc2nc(-c3ccc(OCc4ccccc4)c(OC)c3)c(C#N)c(=O)[nH]2)c1
inactive: NCI-H226 lung 86.6% | NCI-H322M lung 88.3% | HOP-62 NSCLC 92.2% | NCI-H460 lung 106% | A549/ATCC NSCLC 98.5% | COLO 205 colon 115% | DU-145 prostate 107% | K-562 leukemia 90.6% | SF-539 CNS 94.2% | M14 melanoma 99.5% | HCT-15 colon 92.8% | HT29 colon 116% | SNB-75 CNS 87.7% | U251 CNS 79.2% | LOX IMVI melanoma 85.7% | MOLT-4 leukemia 102% | SR leukemia 93.9% | RPMI-8226 leukemia 102% | SK-OV-3 ovarian 94.5% | MDA-MB-468 breast 88.4%

COc1ccc(-c2c3c(nn2-c2ccc(N)cc2)CCc2cnoc2-3)cc1OC
inactive: MDA-MB-468 breast 92.8%

CN1[C@@H]2CC[C@H]1/C(=C\c1ccccc1)C1=C2[C@@H](c2ccccc2)C(C#N)=C(N)O1
inactive: MDA-MB-468 breast 50.3%

CC1=CC(=NC(=O)CBr)C=C/C1=N\S(=O)(=O)c1ccccc1
inactive: MDA-MB-468 breast 66%

O=c1oc2ccc(I)cc2c(=O)n1-c1ccc(Cl)cc1F
active: MDA-MB-468 breast 0.339%

C=C1CC[C@H](C(C)C)[C@@H]2[C@H]1[C@H]1CC(=C)[C@@H](O)CC[C@@](C)(O)[C@@H]2O1
inactive: MDA-MB-468 breast 89%

CC(=O)Nc1cccc(C2=CC(c3ccc(C)cc3)n3ncnc3N2)c1 (stereo not given)
inactive: MDA-MB-468 breast 92.7%

N/C(=N\c1nc2ccccc2[nH]1)NC(=O)Cc1cccc2ccccc12
inactive: MDA-MB-468 breast 79.8%

COc1ccc(C2C(c3ccccc3)C(=O)N2c2cc(OC)c(OC)c(OC)c2)cc1I (stereo not given)
inactive: MDA-MB-468 breast 15.7%

CC1=NNC(=O)C1CCC(=O)N/N=C(\C)c1ccc2ccccc2c1 (stereo not given)
inactive: MDA-MB-468 breast 119%

Cc1ccccc1/C=C/C(=O)c1cccc(OCCCOc2cccc(C(=O)/C=C/c3ccccc3C)c2)c1
inactive: MDA-MB-468 breast 108% [3 µM]

O=C(O)CCC(=O)OC[C@@H](NC(=O)C(Cl)Cl)[C@H](O)c1ccc([N+](=O)[O-])cc1
inactive: MDA-MB-468 breast 95.5%

O=C(O)c1ccc(-n2c(=O)n(-c3cccc(C(F)(F)F)c3)c(=O)c3cc(-c4ccc(F)cc4F)ccc32)cc1
active: MDA-MB-468 breast -4.52%

COc1ccc(-c2nc3ccc(C)cc3c3c2c(=O)n(C)c(=O)n3C)cc1OC
inactive: MDA-MB-468 breast 100%
